CDK5 inh = inhibitors of human CDK5/p35 kinase, primary screen, biochemical, single concentration; 330,000 compounds, 0.01% hits; Cyclin-dependent kinase 5 (Homo sapiens) + Cyclin-dependent kinase 5 activator 1 (Homo …; Recombinant CDK5/p35, ADP-Glo luminescence, 60 min; inhibition, % at 10 µM;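 active means highest replicate inhibition of at least 50% and at least 75% of replicates reaching 50%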;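 further: plate controls were DMSO neutral control for no effect and GW8510 at 10 µM for full effect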
Target sequence (Q00535 whole entry, looked up): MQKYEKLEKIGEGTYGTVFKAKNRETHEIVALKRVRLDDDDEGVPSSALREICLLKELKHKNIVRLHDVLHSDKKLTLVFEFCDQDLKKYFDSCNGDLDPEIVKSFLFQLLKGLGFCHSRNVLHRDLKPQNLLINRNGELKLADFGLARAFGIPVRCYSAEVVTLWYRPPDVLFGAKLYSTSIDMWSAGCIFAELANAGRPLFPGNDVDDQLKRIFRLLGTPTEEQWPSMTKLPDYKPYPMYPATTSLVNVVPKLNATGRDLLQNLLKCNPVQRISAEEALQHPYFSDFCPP
Target sequence (Q15078 whole entry, looked up): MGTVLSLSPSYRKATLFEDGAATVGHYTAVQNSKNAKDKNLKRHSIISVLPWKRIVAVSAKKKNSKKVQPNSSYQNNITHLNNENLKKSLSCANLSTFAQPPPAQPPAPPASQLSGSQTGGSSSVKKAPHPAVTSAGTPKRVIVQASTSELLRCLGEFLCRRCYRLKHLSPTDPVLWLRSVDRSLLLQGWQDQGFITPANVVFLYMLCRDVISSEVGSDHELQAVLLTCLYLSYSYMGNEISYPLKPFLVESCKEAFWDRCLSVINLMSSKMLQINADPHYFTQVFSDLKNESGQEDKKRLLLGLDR
CASP6 VEID inh = human caspase-6 inhibitors, primary screen, biochemical, VEID-R110 fluorescence, single point, set 2 | P55212 | purified caspase-6, Z-VEID-R110 cleavage fluorescence | inhibition, % at 12.5 µM | 350,000 compounds, 0.53% hits;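 active means mean inhibition across replicates at least about 35%, with every replicate also reaching that limit, limit read from the data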;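 further: 0% = median of neutral control wells and 100% = no fluorescence left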
SUMO Mot1 rescue = yeast Mot1-301 growth rescue at high temperature, primary screen, SUMOylation pathway inhibitor project, S. cerevisiae, ATP luminescence, 38.5C. S. cerevisiae Mot1-301 growth rescue; percent above DMSO median, 100 means doubled. growth rescue, % at 18.8 µM. 320,000 compounds, 1% hits;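 active means every valid replicate shows activation above 250% relative to neutral control wells; inactive means the rest, any valid replicate at or below 250%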;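 further: OY570 slx delta 5 strain wells were the positive control but not used for scaling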
NSD2 HMT inh = NSD2 histone methyltransferase inhibitors, primary screen, biochemical, AlphaScreen, single concentration, set 2; NSD2 peptide methylation, 120 min; Histone-lysine N-methyltransferase NSD2 (Homo sapiens), O96028; inhibition, % at 12.5 µM; 310,000 compounds, 0.54% hits; in the data active means inhibition above about 50%
ALR H2O2 inh = inhibitors of human ALR sulfhydryl oxidase, primary screen, biochemical, H2O2 detection, HRP-luminol luminescence, single point. purified ALR, DTT oxidation. FAD-linked sulfhydryl oxidase ALR (Homo sapiens), P55789. 290,000 compounds, 3.8% hits. inhibition, % (no concentration beside the values);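 active means mean replicate inhibition above about 79%, with every replicate also reaching it, limit read from the data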
Glyco luc inh = increase of ERlucT glycosylation luciferase signal, primary screen, N-linked glycosylation inhibitor project, D54 ERlucT cells, luminescence, set 2; D54 ERlucT glycosylation luciferase reporter, 24 h; percent of 100 nM tunicamycin response; reporter increase, % at 12.5 µM; 360,000 compounds, 0.23% hits;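 active means mean luciferase reporter signal, scaled so untreated is 0 and the glycosylation-blocking control 100, at or above a set limit in every replicate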;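 further: luciferase carries N-glycosylation sites so blocking glycosylation raises the light; 0% = median of neutral control wells and 100% = median of 100 nM tunicamycin wells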
Yeast Mot1 SUMO = growth restoration of Mot1-301 yeast on galactose, dose response, SUMO pathway inhibitor project, whole organism, S. cerevisiae, ATP luminescence, cherry-picked samples; shares compounds with SUMO Mot1 rescue; S. cerevisiae Mot1-301 galactose growth, 24 h; -100 = growth of slx-deleted rescue strain; growth activity, percent, % at 42 µM; 2,300 tested, under 10 active; AID 493004, 2010;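 active means Signal drops as the depositor expects, and the fitted half-maximal dose is no more than ten times the top valid tested dose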;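 further: more negative values mean stronger growth rescue toward the control strain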
* marks the source's active call; other numbers are inactive results; . = not tested or not shown; + = active, no number; ! = not active in a repeat. Compounds with a hit are over-represented: about 3.9% of the library has one in this group of screens.

SMILES	CDK5 inh	CASP6 VEID inh	SUMO Mot1 rescue	NSD2 HMT inh	ALR H2O2 inh	Glyco luc inh	Yeast Mot1 SUMO
O=S(=O)(c1ccccc1F)N1CC[C@@H]2[C@H](CO)Nc3ccc(C4=CCCCC4)cc3[C@@H]21	.	-1	.	.	.	.	.
C[C@H](CO)N1C[C@H](C)[C@H](CN(C)Cc2ccncc2)OCCCC[C@H](C)Oc2ccc(NC(=O)Nc3ccc4c(c3)OCO4)cc2C1=O	.	-2	.	.	.	.	.
CO[C@H]1CN(C)C(=O)c2ccc(NC(=O)Nc3ccccc3)cc2OC[C@@H](C)N(C(=O)Nc2c(C)noc2C)C[C@@H]1C	.	0	.	.	.	.	.
Nc1ccc2nc(SCC(=O)N3CCN(c4ccccc4)CC3)sc2c1	-1	-1	219	1	.	-1	.
N#CC(C#N)=C1C=CC=CN1/C(=C\c1ccccc1Cl)C(=O)c1ccccc1	5	.	600*	0	.	-8	-2
COC(=O)C1=C(C)NC(C)=C([N+](=O)[O-])C1c1ccccc1C(F)(F)F (configuration not stated)	2	2	497*!	.	-17	1	-1
COCCCn1c2nc3ccccc3nc2c2c(=O)n(Cc3ccc(Cl)cc3)cnc21	3	1	425*	0	-3	1	0
COc1ccc(/C=N\Nc2ccc([N+](=O)[O-])cc2)c(C(=O)O)c1OC	0	1	455*	2	98*	2	0
Cc1ccc(NC(=O)Nc2ccc3c(c2)C(=O)N(C)[C@H]2CC[C@H](CC(=O)O)O[C@H]2CO3)cc1	.	1	.	.	.	.	.
O=C(Nc1ccc2c(c1)oc1ccccc12)C1CC1	-1	.	+	-1	4	1	0
C[C@@H]1CN([C@H](C)CO)C(=O)c2cccc(NC(=O)Nc3ccc(F)cc3)c2O[C@@H]1CN(C)S(C)(=O)=O	.	-2	.	.	.	.	.
O=C(Nc1nc(-c2ccccn2)cs1)c1ccc2c(c1)OCCO2	-1	-2	369*	.	-4	-12	0
CCCn1c(=O)c2ccccc2n2c(SCC(=O)N3CCc4ccccc4C3)nnc12	2	0	433*	1	-13	1	0
COc1cccc(-c2ccc3n(c2=O)C[C@@H]2[C@@H](CO)[C@H](C(=O)NC4CCCC4)N[C@H]32)c1	.	-2	.	.	.	.	.
Nc1ccc(N2CCN(c3ccc(F)cc3)CC2)cc1	-2	-5	903*	2	99*	0	0
CS(=O)(=O)N1[C@H](C#N)[C@H](c2ccccc2-c2ccccc2F)[C@@H]1CO	.	0	.	.	.	.	.
COc1ccc(CN(C)S(=O)(=O)c2nnc(NC(=O)c3ccc(C)cc3)s2)cc1OC	.	.	466*	6	-1	1	0
CNC(=O)C[C@H]1CC[C@@H]2[C@H](COc3ccc(NC(=O)c4ccc(F)c(F)c4)cc3C(=O)N2C)O1	.	-2	.	.	.	.	.
CC=Cc1ccc2n(c1=O)C[C@H]1N[C@@H]2[C@@H](C(=O)NCc2ccc3c(c2)OCO3)[C@@H]1CO (mixture of isomers)	.	2	.	.	.	.	.
COc1cccc(/C=N/NC(=O)CNC(=O)c2ccco2)c1O	1	-10	400*	.	63	2	-1
CS(=O)(=O)c1ccc(Cl)c(C(=O)O)c1	6	.	608*	0	-8	2	0
Cc1cnc(NC(=O)CN2CCN(c3ccccc3F)CC2)s1	1	.	990*	-1	2	-1	0
NC(=S)N/N=C/c1cccc(O)c1O	2	5	630*	4	98*	7	0

Assay outcomes as filed in PubChem BioAssay.
